TMEM16A act = activates or potentiates the mouse TMEM16A chloride channel | hit rate 0.3% among 340,000 | AID 623877 | B-score at 10 µM | HEK293 TMEM16A/YFP-H148Q/I152L, iodide quench fluorescence; active compounds read low;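 active = fluorescence-ratio B-score plate-corrected deviation score at least 3 library SD below zero, with starting fluorescence score within 5 deviations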;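 also: channel opened by trigger with iodide after compound preincubation; score built on the fluorescence ratio of max minus min over baseline; more negative score means more quench and so TMEM16A activation or potentiation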
CHT PAM = human CHT allosteric activation | AID 488977 | Q9GZV3 | CHT-expressing cells, membrane potential dye, choline EC20; active compounds read high; LV-AA mutant CHT in HEK293 cells | B-score at 10 µM | hit rate 0.49% among 310,000;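 active = initial fluorescence not abnormally high and integrated response B-score, plate-corrected, over 3 SD above library mean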
Target sequence (Q9GZV3 whole entry, looked up): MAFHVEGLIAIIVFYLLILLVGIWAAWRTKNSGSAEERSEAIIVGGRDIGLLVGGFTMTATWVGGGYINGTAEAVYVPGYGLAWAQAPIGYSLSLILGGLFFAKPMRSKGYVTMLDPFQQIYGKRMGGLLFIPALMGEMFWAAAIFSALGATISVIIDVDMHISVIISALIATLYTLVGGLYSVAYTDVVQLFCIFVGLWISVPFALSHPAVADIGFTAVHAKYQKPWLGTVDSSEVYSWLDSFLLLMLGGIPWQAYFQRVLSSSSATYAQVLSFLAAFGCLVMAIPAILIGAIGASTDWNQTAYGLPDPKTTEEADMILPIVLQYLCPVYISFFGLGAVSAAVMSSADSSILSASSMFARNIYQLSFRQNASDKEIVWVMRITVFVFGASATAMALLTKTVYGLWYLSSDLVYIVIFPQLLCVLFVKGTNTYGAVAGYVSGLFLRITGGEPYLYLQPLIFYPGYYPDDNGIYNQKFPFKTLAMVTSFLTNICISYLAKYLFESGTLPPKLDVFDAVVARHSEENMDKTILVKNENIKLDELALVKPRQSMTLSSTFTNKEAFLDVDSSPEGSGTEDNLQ
TMEM16A inh = blocks the mouse calcium-activated chloride channel TMEM16A. normalized B-score (activity score, 25-100; higher = stronger inhibition) at 10 µM. AID 588511. hit rate 1.2% among 310,000. Q8BHY3. HEK293 TMEM16A/YFP iodide influx fluorescence, ionomycin;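 active = ratio plate-corrected score three or more library SD toward inhibition, starting fluorescence score within five deviations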;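 also: score derived from kinetic fluorescence span divided by baseline fluorescence per well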
CHT inh = inhibitors of human choline transporter CHT; Q9GZV3; CHT-expressing cells, membrane potential dye, choline response; active compounds read low; B-score at 10 µM; hit rate 0.86% among 310,000; AID 488975;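 active = B-score over 3 SD under the library average, and starting fluorescence ratio not unusually high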;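 also: choline stimulus applied at its EC90 after an EC20 pre-addition; B-score computed on integrated fluorescence ratio after choline addition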
Each line names hits and unclear results; the compound was inactive in the other large screens. In the library only some 2.3% were active in any assay of this set; here they are far more common.

C#CCOCCOCCOCCNc1nc(N2CCN(C(=O)CCCCCCCCCCNC(=O)[C@@H](CCSC)n3cc(CCO)nn3)CC2)nc(N2CCN(C(=O)CCCCCCCCCCNC(=O)[C@H](CCCN=C(N)N)n3cc(C[C@@H](C)CC)nn3)CC2)n1	TMEM16A act -26, TMEM16A inh 100
CCCn1c(SCc2nc(-c3cccs3)no2)nnc1-c1ccncc1	none
COC(=O)c1ccc(N2CCN(C)CC2)c(NC(=O)c2ccc(Br)o2)c1	CHT inh -5.33
CN(C)S(=O)(=O)c1cccc(NC(=O)c2ccc(COc3ccccc3)cc2)c1	TMEM16A inh 25
c1nc2n(n1)C1=C(CCCC1)C1(CCCCC1)N2	TMEM16A act -4.83
CC1(C)CC(=O)/C(=C(/O)CCCN2C(=O)c3ccccc3C2=O)C(=NC(C)(C)C)C1	none
Cc1ccc(NC(=O)/C(C#N)=C(\N)C(Cl)(Cl)Cl)nc1	TMEM16A act -11
Cc1cc(SCC(=O)NC2CCCC2)nc2ccccc12	none
COc1ccc(-c2csc(N)n2)cc1	none
COc1ccc(C(=O)N/C(=C\c2cn(S(=O)(=O)N(C)C)c3ccccc23)C(=O)NCCCN2CCOCC2)cc1	none
CC1C2(C)OC(=N)C(C#N)(C(C)O2)C1(C#N)C#N (configuration not stated)	TMEM16A act -6.3
C#CCOCCOCCOCCNc1nc(N2CCN(C(=O)CCCCCCCCCCNC(=O)[C@H](CCCN=C(N)N)n3cc(C[C@@H](C)CC)nn3)CC2)nc(N2CCN(C(=O)CCCCCCCCCCNC(=O)[C@@H]([C@H](C)CC)n3cc(CCCCCN)nn3)CC2)n1	TMEM16A inh 25 (no result: TMEM16A act)
O=C(CCc1nc(-c2ccccc2)c(-c2ccccc2)o1)OCc1ccc(Cl)cc1	TMEM16A act -5.5
COc1cc(C=O)ccc1OCCOc1ccccc1[N+](=O)[O-]	none
CCn1c(N2CCN(S(=O)(=O)c3ccc(F)cc3)CC2)nc2ccccc21	none
CCn1c(=O)c2c(n3cnnc13)-c1ccccc1CC21CCCCC1	TMEM16A act -9.62
COc1ccc(NC(=O)c2ccc(OC)c(S(=O)(=O)N3CCCCC3C)c2)cn1 (configuration not stated)	none (no result: CHT PAM, TMEM16A inh, CHT inh)
COc1ccc(CCC(=O)NC(C)C2CCCO2)cc1 (configuration not stated)	none
Cc1ccc(S(=O)(=O)Nc2nnc(C(C)(C)C)s2)cc1	none
CSc1cccc(NC(=O)COC(=O)c2ccccn2)c1	none (no result: CHT PAM, TMEM16A inh, CHT inh)
O=C(Nc1c(C(=O)N2CCC(N3CCCCC3)CC2)oc2ccccc12)c1c(F)cccc1F	none
CCOc1ccc(C2=Nn3c(nnc3-c3ccccc3OC)SC2)cc1	CHT inh -5.3
CC(C)OCc1ccc(C(=O)N2CCN(CC(=O)N3CCCC3)CC2)cc1	none (no result: CHT PAM, TMEM16A inh, CHT inh)
Cc1ccc(OCC(=O)NNC(=S)NC(=O)c2ccc(Br)o2)c(C)c1	TMEM16A inh 25
CC(OC(=O)/C(C#N)=C/c1ccc(N(C)C)cc1)C(=O)N(C)Cc1ccccc1 (configuration not stated)	TMEM16A act -10.1
CCC1Oc2ccccc2N(CC(=O)NCC2CCCO2)C1=O (configuration not stated)	none
COc1ccc(-n2ccc(-c3nn(-c4cccc(C(F)(F)F)c4)ccc3=O)n2)cc1	TMEM16A act -43.1
CN(Cc1cccs1)C(=O)CCCc1c[nH]c2ccccc12	TMEM16A act -6.3
CCNC(=S)NCc1ccc(Cl)cc1	TMEM16A act -9.59
Cc1nn(C(C)C)c(C)c1[C@@H]1C[C@H]2CN(Cc3cccc(Cl)c3)C(=O)[C@]23CCCN13	none
CCc1nc(SCC(=O)N2CCOCC2)c2c(=O)n(C)c(=O)n(C)c2n1	none
COc1ccc(NS(=O)(=O)c2cccc(NC(=O)NC3CCCCC3)c2)cc1	TMEM16A inh 25
COc1cc(/C=C2\SC(N)=NC2=O)ccc1OCC(=O)Nc1ccccc1C	none (no result: CHT PAM, TMEM16A inh, CHT inh)
O=C(COC(=O)c1ccc(O)cc1)Nc1cccc(S(=O)(=O)NC2=NCCC2)c1	TMEM16A act -31 (no result: CHT PAM, TMEM16A inh, CHT inh)
O=C1/C(=N\S(=O)(=O)c2cccs2)C([n+]2ccccc2)=C([O-])c2ccccc21	TMEM16A act -11
O=C(c1ccccc1)C1CC=CCC1C(=O)c1ccccc1 (configuration not stated)	none (no result: CHT PAM, TMEM16A inh, CHT inh)
Cc1ccc(OCCC(=O)OCC(=O)Nc2ccc(C)c(S(=O)(=O)N3CCOCC3)c2)cc1	none (no result: CHT PAM, TMEM16A inh, CHT inh)
N#Cc1ccc(-c2cn3c(n2)SCC3)cc1	none
COC(=O)c1ccccc1Nc1ccnc(Cl)n1	none
